Compound in the assay: Nc1ncnc2c1ncn2[C@@H]1O[C@H](COP(=O)(O)OP(=O)(O)OP(=O)(O)O)[C@@H](O)[C@H]1O [adenosine 5'-triphosphate]
The assay is described as follows: log2 fold change of tryptic peptide abundance, ligand vs vehicle (limited proteolysis) (log2 ratio); higher = more trypsin-susceptible (destabilized). The following applies: ligand concentration: 5 mM; sample: E. coli desalted lysate; replicate design: treated before aliquoting. The protocol: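 HT-PELSA: desalted E. coli K-12 BW25113 lysate (with 12 mM MgCl2) incubated with 5 mM ATP (pH 7) or water for 30 min at 25 C, then a 4 min trypsin pulse at 22 C. Peptides were quantified by DIA-MS (4 replicates). Value is the peptide log2 fold change (treated/control); negative = stabilized. Scale: negative = ligand-stabilized region.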
Chain of UniProt P21866 (P21866 whole entry): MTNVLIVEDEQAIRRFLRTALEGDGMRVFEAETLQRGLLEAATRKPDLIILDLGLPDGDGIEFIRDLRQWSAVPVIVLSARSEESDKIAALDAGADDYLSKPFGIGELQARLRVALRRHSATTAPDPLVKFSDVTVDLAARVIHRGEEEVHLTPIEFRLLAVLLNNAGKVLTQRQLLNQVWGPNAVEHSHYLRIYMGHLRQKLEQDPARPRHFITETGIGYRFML
Chain of UniProt P00959 (P00959 whole entry, looked up): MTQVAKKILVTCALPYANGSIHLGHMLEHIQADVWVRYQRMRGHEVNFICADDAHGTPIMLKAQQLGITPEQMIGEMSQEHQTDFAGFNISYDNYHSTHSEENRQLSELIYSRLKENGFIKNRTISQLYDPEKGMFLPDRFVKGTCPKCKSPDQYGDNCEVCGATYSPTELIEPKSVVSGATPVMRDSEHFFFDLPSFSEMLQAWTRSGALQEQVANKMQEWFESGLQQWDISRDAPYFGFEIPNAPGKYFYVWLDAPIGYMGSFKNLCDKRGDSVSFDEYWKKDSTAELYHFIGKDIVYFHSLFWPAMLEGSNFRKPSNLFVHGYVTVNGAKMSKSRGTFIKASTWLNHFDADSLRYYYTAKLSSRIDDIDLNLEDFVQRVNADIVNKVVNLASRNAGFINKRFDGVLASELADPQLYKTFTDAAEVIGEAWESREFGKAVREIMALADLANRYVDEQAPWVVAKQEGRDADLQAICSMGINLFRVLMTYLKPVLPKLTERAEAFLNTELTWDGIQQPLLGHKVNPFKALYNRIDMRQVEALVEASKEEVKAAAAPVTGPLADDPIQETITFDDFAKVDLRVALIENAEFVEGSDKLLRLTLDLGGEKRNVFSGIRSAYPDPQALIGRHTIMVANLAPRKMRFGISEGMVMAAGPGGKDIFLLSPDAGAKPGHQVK
Chain of UniProt P25894 (P25894 whole entry): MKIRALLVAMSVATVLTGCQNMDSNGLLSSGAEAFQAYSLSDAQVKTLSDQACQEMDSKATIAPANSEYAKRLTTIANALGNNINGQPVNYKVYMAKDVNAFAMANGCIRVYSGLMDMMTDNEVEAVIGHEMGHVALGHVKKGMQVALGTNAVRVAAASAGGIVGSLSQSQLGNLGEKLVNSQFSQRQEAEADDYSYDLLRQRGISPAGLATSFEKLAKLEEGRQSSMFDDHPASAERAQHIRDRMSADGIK
Chain of UniProt P31663 (P31663 whole entry): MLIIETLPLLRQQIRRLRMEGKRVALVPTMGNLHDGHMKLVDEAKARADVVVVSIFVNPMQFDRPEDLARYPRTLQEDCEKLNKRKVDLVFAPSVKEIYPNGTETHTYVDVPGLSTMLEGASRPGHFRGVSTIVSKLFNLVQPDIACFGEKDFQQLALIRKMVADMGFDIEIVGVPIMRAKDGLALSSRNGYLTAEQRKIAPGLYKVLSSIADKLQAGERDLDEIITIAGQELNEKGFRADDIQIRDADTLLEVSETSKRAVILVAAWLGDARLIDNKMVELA
Chain of UniProt P06966 (P06966 whole entry): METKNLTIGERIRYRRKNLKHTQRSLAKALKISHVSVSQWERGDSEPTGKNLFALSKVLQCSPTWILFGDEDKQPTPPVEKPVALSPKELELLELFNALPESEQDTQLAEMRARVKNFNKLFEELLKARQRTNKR
Chain of UniProt P23305 (P23305 whole entry): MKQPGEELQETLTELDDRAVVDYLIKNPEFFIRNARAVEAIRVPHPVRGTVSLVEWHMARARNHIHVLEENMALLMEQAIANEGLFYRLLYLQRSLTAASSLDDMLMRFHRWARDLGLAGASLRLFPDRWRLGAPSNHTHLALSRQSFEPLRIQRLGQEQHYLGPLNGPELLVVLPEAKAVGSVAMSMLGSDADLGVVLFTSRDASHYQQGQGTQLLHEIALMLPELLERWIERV
Chain of UniProt P00509 (P00509 whole entry): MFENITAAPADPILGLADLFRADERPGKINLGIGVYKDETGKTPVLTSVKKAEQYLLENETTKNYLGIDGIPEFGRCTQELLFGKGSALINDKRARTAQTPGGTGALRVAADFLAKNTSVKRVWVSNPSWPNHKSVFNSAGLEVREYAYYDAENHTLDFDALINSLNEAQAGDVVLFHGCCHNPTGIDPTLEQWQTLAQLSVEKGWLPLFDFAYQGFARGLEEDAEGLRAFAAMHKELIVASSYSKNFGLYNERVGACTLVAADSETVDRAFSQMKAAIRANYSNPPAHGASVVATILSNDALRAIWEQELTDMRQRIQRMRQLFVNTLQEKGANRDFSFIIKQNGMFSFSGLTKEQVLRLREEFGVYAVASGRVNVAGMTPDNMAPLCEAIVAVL
Chain of UniProt P77279 (P77279 whole entry): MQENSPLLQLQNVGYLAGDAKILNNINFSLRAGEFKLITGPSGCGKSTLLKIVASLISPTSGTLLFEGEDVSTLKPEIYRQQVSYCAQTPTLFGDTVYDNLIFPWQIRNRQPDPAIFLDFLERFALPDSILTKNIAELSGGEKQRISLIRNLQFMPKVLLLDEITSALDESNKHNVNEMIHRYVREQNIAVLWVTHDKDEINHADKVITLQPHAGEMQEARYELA
Chain of UniProt P27296 (P27296 whole entry): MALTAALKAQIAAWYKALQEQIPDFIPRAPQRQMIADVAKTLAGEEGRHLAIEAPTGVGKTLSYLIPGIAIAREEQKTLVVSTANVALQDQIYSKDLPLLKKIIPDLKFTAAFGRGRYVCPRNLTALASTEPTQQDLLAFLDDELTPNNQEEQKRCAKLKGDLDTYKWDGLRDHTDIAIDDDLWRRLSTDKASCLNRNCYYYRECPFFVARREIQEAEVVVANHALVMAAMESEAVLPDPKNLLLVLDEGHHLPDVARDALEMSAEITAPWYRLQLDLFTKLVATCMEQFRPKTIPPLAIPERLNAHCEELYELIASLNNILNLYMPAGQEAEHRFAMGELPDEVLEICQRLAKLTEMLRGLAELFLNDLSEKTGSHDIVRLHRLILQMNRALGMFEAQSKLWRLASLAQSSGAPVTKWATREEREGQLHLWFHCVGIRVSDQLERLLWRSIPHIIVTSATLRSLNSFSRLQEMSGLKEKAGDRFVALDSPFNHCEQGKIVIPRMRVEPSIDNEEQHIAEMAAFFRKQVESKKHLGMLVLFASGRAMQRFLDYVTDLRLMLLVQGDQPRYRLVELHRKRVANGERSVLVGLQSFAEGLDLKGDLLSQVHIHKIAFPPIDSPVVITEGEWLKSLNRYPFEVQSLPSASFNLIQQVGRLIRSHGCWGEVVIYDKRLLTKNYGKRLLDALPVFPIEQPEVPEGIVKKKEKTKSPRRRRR
Chain of UniProt P76543 (P76543 whole entry): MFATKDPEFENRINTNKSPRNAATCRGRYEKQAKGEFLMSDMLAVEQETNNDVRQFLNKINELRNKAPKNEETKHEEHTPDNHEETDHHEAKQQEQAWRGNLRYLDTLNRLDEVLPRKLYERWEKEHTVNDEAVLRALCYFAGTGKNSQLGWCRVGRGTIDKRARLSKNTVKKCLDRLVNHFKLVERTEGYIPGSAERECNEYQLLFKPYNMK
Chain of UniProt P00452 (P00452 whole entry): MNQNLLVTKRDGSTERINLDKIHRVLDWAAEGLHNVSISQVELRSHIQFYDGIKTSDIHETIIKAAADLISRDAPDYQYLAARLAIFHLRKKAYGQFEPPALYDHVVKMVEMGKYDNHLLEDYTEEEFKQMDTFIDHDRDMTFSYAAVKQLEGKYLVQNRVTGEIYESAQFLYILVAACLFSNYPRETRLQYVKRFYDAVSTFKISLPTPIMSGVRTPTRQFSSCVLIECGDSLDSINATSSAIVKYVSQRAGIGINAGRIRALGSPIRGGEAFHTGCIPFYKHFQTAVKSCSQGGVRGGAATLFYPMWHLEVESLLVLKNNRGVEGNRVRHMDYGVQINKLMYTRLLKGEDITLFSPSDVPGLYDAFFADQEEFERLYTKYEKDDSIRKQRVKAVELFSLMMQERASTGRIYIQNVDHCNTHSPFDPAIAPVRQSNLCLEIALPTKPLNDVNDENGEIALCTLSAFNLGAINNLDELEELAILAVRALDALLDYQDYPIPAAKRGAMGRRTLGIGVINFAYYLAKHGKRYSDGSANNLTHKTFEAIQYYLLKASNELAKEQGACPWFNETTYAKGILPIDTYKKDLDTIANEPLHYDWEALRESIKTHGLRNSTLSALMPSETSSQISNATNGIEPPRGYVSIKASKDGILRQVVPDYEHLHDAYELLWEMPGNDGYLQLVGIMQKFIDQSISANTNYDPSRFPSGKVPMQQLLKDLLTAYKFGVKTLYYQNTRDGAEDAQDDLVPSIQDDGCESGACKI
Chain of UniProt P09169 (P09169 whole entry): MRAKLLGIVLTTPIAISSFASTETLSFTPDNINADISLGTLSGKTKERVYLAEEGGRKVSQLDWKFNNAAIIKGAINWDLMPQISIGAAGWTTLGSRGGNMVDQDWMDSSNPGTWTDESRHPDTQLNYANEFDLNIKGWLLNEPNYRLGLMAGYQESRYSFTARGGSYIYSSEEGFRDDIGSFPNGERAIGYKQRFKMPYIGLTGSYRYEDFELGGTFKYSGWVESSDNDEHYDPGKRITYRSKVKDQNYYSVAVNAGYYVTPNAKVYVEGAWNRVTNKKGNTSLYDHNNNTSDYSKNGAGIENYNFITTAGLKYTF
Chain of UniProt P23841 (P23841 whole entry): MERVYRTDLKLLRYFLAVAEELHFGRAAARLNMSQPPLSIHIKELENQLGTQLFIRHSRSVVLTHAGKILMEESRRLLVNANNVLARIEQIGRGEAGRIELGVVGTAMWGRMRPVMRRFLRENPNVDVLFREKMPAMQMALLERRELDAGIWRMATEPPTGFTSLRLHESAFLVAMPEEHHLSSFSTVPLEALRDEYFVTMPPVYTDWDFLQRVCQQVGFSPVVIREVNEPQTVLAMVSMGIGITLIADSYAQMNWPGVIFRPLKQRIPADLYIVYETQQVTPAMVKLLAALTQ
Chain of UniProt P30176 (P30176 whole entry): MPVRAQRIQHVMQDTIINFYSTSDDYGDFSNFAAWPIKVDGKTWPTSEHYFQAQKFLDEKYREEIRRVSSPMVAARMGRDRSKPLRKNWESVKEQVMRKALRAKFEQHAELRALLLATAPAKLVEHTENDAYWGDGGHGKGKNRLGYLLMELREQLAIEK
Take “UniProt P08373 (peptide sequence: VNGNAGSFFKNPVVSAETAK, peptide start residue: 223)”: the log2 fold change came out at 0.267. The figure for “UniProt P31663 (peptide sequence: VLSSIADKLQAGER, peptide start residue: 207)” is -3.26; for “UniProt P09169 (peptide sequence: MPYIGLTGSYR, peptide start residue: 198)” it is 1.26; for “UniProt P06966 (peptide sequence: ISHVSVSQWER, peptide start residue: 32)” it is -1.

On to “UniProt P32684 (peptide sequence: ITLVQGLNR, peptide start residue: 179)”, for which the log2 fold change was 0.498. In the case of “UniProt P77302 (peptide sequence: KEEETALSCR, peptide start residue: 80)”, the log2 fold change was -1.39. As to “UniProt P34209 (peptide sequence: MTGDNPDAPR, peptide start residue: 166)”, the log2 fold change is -0.261.

Consider “UniProt P31660 (peptide sequence: SGNDLHYR, peptide start residue: 38)”, for which the log2 fold change worked out at 1.29.

As for “UniProt P23841 (peptide sequence: LNMSQPPLSIHIK, peptide start residue: 31)”, the log2 fold change is -0.876. The figure for “UniProt P23305 (peptide sequence: DLGLAGASLR, peptide start residue: 115)” is 0.488.

On to “UniProt P0AAS7 (peptide sequence: LEGWSESGAQAK, peptide start residue: 20)”, for which the log2 fold change is -0.938. As for “UniProt P24182 (peptide sequence: LMGDKVSAIAAMKK, peptide start residue: 112)”, the log2 fold change was -1.24. On to “UniProt P21866 (peptide sequence: RHSATTAPDPLVK, peptide start residue: 118)”, for which the log2 fold change stood at 1.65. With “UniProt P03835 (peptide sequence: DLASMGQLVK, peptide start residue: 402)” the figure was -1.3; with “UniProt P00452 (peptide sequence: FYDAVSTFK, peptide start residue: 196)”, -3.51; with “UniProt P00509 (peptide sequence: VWVSNPSWPNHK, peptide start residue: 123)”, -1.24. On to “UniProt P00959 (peptide sequence: HTIMVANLAPRK, peptide start residue: 630)”, for which the log2 fold change is -0.728. The figure for “UniProt P77279 (peptide sequence: NIAELSGGEK, peptide start residue: 134)” is -0.683; for “UniProt P37313 (peptide sequence: GTKDQIFNNPR, peptide start residue: 244)” it is 1.01. Regarding “UniProt P76506 (peptide sequence: SDPLEGFNR, peptide start residue: 29)”, the log2 fold change amounted to 0.294.

As for “UniProt P76543 (peptide sequence: NSQLGWCR, peptide start residue: 147)”, the log2 fold change was -0.802. For the target “UniProt P27296 (peptide sequence: SIPHIIVTSATLR, peptide start residue: 451)”, the log2 fold change was -2.01. With “UniProt P31802 (peptide sequence: GMSGLDTLNALRR, peptide start residue: 64)” the figure was 0.209; with “UniProt P76053 (peptide sequence: NVLIIHGK, peptide start residue: 116)”, 0.613; with “UniProt P33940 (peptide sequence: EYYPQAK, peptide start residue: 403)”, -1.61.

Take “UniProt P77611 (peptide sequence: LFSAFRK, peptide start residue: 4)”: the log2 fold change was 0.344. With “UniProt Q46855 (peptide sequence: VGYESASQFSR, peptide start residue: 285)” the figure was 0.235. Consider “UniProt P30176 (peptide sequence: LVEHTENDAYWGDGGHGK, peptide start residue: 123)”, for which the log2 fold change is -0.814. As to “UniProt P45568 (peptide sequence: ESLVTCGR, peptide start residue: 126)”, the log2 fold change was determined as 0.779.

As to “UniProt P36683 (peptide sequence: EALGLPHSDVFR, peptide start residue: 359)”, the log2 fold change came out at 0.334. With “UniProt P25894 (peptide sequence: QRGISPAGLATSFEK, peptide start residue: 202)” the figure was 0.934.
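Also: lysate desalted by size exclusion to strip endogenous ATP, peptide intensities built from DIA-NN precursor signals, and peptides missing any value discarded before comparison.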
